# Laboratory results reported in PubChem BioAssay (EPA / NIEHS).
# Inconclusive results are not listed. The source holds several records for some structures; these can differ, active in one and inactive in another. Calls of active or inactive are those of the source. How the source made its calls, unless noted: active means hit-call score of the fitted dose curve at least 0.9, where 1 is the maximum; inconclusive means response in the unintended direction; inactive means score below 0.9.
# Key:
# [1] = CPHEA_Stoker_NIS_Cytotoxicity: Cytotoxicity Assessment for CPHEA's Radioactive Iodide Uptake (RAIU) Assay for Sodium/Iodide Symporter (NIS) Inhibition, Stoker and Laws Labs (AID 2283897);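 on AC50: active means loss of ATP signal versus DMSO meaning cytotoxicity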
# How it was run: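 hNIS-HEK293T-EPA cells, human NIS expressed in HEK293T, treated 2 h with chemicals (0.001–100 uM, 0.5% final DMSO). ATP content read by CellTiter-Glo luminescence; loss of signal analysed relative to DMSO.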
# [2] = CEETOX_H295R_11DCORT_noMTC: CeeTox H295R High-throughput Steroidogenesis Assay for 11-Deoxycortisol (11DCORT), maximum tolerated concentration (MTC) filtered results only (AID 2283911; active means hit-call score of the fitted dose curve at least 0.9, where 1 is the maximum; inactive means score below 0.9); settings: actives raise or lower the signal
# Protocol: CEETOX_H295R is a cell-based, multiplexed-readout assay that uses H295R, a human adrenal gland cell line, with measurements taken at 48 hours after chemical dosing in a 96-well plate.CEETOX_H295R_11DCORT_noMTC is one of 12 assay component(s) measured or calculated from the CEETOX_H295R assay (11 hormones and 1 viability assay). It is designed to make measurements of hormone induction, a form of inducible reporter, as detected with absorbance signals by HPLC-MS-MS technology. The concentrations for these components have not been pre-filtered for the maximum tolerated concentration (MTC) based on the MTT assay (_noMTC).Data from the assay component CEETOX_H295R_11DCORT_noMTC was analyzed into 1 assay endpoint. This assay endpoint, CEETOX_H295R_11DCORT_noMTC, was analyzed with bidirectional fitting relative to DMSO as the negative control and baseline of activity. […]
# Cell culture and media preparation procedures were conducted in accordance with OECD Test No. 456 guidelines, with minor modifications. […] For steroid quantification, media samples were shipped to OpAns, LLC (Durham, NC) on dry ice, and samples were thawed to room temperature prior to liquid-liquid extraction. […] Steroid hormones were separated by HPLC, eluted using a reverse phase C18 gradient with electrospray positive ionization, followed by quantification by tandem mass spectrometry (MS/MS). Data were acquired on a MassHunter Workstation Acquisition version B03.01 (Agilent Technologies, Inc.) and processed using MassHunter Quantitative Analysis for QQQ. Accuracy was determined for each hormone analyte from 3 standards to determine upper and lower limits of quantification (ULOQ and LLOQ, respectively) using a 7-point standard curve. Precision and accuracy of the extraction and quantification methods were calculated as the percent relative standard deviation (%RSD) of the spiked standards and percent spiked standard recovered, respectively. […] Test medium was removed following chemical exposure, and cell viability was evaluated in the same wells by MTT. […]
# [3] = tested on: zebrafish Peroxisome Proliferator-activated Receptor gamma (PPARg), gene 557037; test: ATG_zfPPARg_XSP2: Attagene TRANS-FACTORIAL Multi-Species (XSP2) HepG2 Assay for zebrafish Peroxisome Proliferator-activated Receptor gamma (PPARg) (AID 2283833);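 further: reporter mRNA from a zebrafish PPARg GAL4 chimera measured by RT-PCR and capillary electrophoresis; actives increase reporter signal over DMSO so AC50 reflects activation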
# Protocol: (§1) ATG_XSP2_multi-species_TRANS is a cell-based, multiplexed assay created by modifying the existing Attagene TRANS-FACTORIAL system to include a panel of nuclear receptors from some or all the following species: human (Homo sapiens), mouse (Mus musculus), frog (Xenopus laevis), zebrafish (Danio rerio), chicken (Gallus gallus), and turtle (Chrysemys picta). The ECOTOX-FACTORIAL format uses HepG2, a human liver cell line, with measurements taken at 24 hours after chemical dosing in a 24-well plate. Xsp2 included 3 nM 6-alpha-fluorotestosterone and 1.5 nM norgestrel to stimulate the androgen receptor.ATG_zfPPARg_XSP2 is one of 29 assay components measured or calculated from the ATG_XSP2_multi-species_TRANS assay. It is designed to make measurements of mRNA induction, a form of inducible reporter, as detected with fluorescence intensity signals by Reverse transcription polymerase chain reaction (RT-PCR) and Capillary electrophoresis technology.The assay endpoint ATG_zfPPARg_XSP2 was analyzed in the positive analysis fitting direction relative to DMSO as the negative control and baseline of activity. Using a type of inducible reporter, measures of mRNA for gain-of-signal activity can be used to understand the reporter gene at the transcription factor-level as they relate to the gene PPARg. Furthermore, this assay endpoint can be referred to as a primary readout, because this assay has produced multiple assay endpoints where this one serves a reporter gene function. To generalize the intended target to other relatable targets, this assay endpoint is annotated to the nuclear receptor intended target family, where the subfamily is non-steroidal.
# (§2) Human liver HepG2 cells are transiently transfected with multiple reporter transcription units (MRTUs) in 6-well plates using FuGene 6 reagent (Roche; 3 ml FuGene/1 mg DNA). The MRTU constructs are regulated by a cis-regulating element (promoter). […] A major difference between the CIS and TRANS system is that in CIS activities of endogenous TFs are measured, whereas the TRANS assay evaluates changes in activities of exogenous, chimeric NR-Gal4 proteins. […] At the end of 24 hour incubation, total RNA was isolated using TriZol reagent (Invitrogen). The isolated RNA is then reverse-transcribed using oligo(dT) primer and Mo-MLV reverse transcriptase (Invitrogen) with DNAse I (Ambion) treatment for 30 min. The one-tenth of the produced cDNA was amplified by PCR using Taq DNA polymerase (Invitrogen) and two reporter sequence-specific primers. The PCR products were fluorescently labeled by primer extension with 6-arboxyfluorescein (6-FAM) 5'-labeled reporter sequence-specific primer (2 min at 95 C, 20 s at 68 C and 10 min at 72 C) and these products were digested with 5U of HpaI (New England Biolabs) for 2h at 37 C. The fragments were purified using Qiaquick PCR columns (Qiagen), analyzed on an ABI 3130xL genetic analyzer (Applied Biosystems) with peak positions identified by using a set of X-rhodamine (ROX)-labeled MapMarker1000 molecular weight standards (BioVentures). The raw capillary electrophoresis data was processed using Attagraph software (Attagene).
# [4] = tested on: turtle Thyroid Hormone Receptor, alpha (TRa), gene 101949057; test: ATG_trTRa_XSP2: Attagene TRANS-FACTORIAL Multi-Species (XSP1) HepG2 Assay for turtle Thyroid Hormone Receptor, alpha (TRa) (AID 2283834);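 further: hits raise reporter mRNA over the DMSO baseline so AC50 marks activators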
# How it was run: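 Turtle TRa-Gal4 chimera activity in transfected human HepG2 cells: reporter transcripts quantified by RT-PCR, 6-FAM labelling and capillary electrophoresis 24 h post-dosing; positive direction versus DMSO, medium containing 3 nM 6-alpha-fluorotestosterone and 1.5 nM norgestrel.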
# [5] = ATG_M_61_XSP2: Attagene TRANS-FACTORIAL Multi-Species (XSP2) HepG2 Assay for M61 Transcription Factor (Internal Marker) (AID 2283835; active means hit-call score of the fitted dose curve at least 0.9, where 1 is the maximum; inactive means score below 0.9;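 further: active means a rise in signal above the DMSO baseline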)
# How it was run: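 Internal background marker, read as RT-PCR/capillary-electrophoresis reporter mRNA 24 h post-dose in transiently transfected HepG2 cells. Androgen receptor stimulated with 3 nM 6-alpha-fluorotestosterone plus 1.5 nM norgestrel; gain of signal versus DMSO analysed.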
# [6] = target: zebrafish Thyroid Hormone Receptor beta (TRb), thrb (gene 30607) (UniProt Q9PVE4); test: ATG_zfTRb_XSP2: Attagene TRANS-FACTORIAL Multi-Species (XSP1) HepG2 Assay for zebrafish Thyroid Hormone Receptor beta (TRb) (AID 2283836);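 on AC50: potency for induction of reporter signal above DMSO so agonist direction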
# Chain of zebrafish Thyroid Hormone Receptor beta (TRb), thrb (gene 30607) (Q9PVE4 whole entry, looked up): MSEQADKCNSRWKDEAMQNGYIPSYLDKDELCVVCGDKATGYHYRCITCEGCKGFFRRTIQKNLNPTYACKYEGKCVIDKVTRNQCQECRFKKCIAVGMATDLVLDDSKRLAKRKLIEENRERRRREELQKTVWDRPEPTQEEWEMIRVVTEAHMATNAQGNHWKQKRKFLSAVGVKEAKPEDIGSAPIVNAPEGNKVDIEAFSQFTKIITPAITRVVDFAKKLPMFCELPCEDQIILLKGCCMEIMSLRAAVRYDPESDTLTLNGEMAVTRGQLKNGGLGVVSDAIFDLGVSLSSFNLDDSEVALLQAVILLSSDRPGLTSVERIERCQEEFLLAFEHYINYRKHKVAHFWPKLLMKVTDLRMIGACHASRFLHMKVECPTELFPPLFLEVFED
# How it was run: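 Transfect HepG2 with multiple reporter transcription units, dose chemical, incubate 24 h. Isolate RNA, reverse-transcribe, amplify and fluorescently label reporter sequences, digest with HpaI, then resolve by capillary electrophoresis. Positive direction fitted against DMSO.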
# [7] = ATG_XTT_Cytotoxicity_XSP2: Cytotoxicity Assessment in the Attagene TRANS-FACTORIAL Multi-Species (XSP2) HepG2 Assay (AID 2283837)
# How it was run: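 XTT-based cell number read-out in human HepG2 liver cells carrying transfected reporter units, measured 24 h after chemical dosing. Activity is signal loss versus DMSO baseline.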
# [8] = target: human Thyroid hormone Receptor alpha (TRa), THRA (gene 7067) (UniProt P10827); test: ATG_hTRa_XSP2: Attagene TRANS-FACTORIAL Multi-Species (XSP2) HepG2 Assay for human Thyroid hormone Receptor alpha (TRa) (AID 2283838)
# Chain of human Thyroid hormone Receptor alpha (TRa), THRA (gene 7067) (P10827 whole entry, looked up, the tested form may be a part): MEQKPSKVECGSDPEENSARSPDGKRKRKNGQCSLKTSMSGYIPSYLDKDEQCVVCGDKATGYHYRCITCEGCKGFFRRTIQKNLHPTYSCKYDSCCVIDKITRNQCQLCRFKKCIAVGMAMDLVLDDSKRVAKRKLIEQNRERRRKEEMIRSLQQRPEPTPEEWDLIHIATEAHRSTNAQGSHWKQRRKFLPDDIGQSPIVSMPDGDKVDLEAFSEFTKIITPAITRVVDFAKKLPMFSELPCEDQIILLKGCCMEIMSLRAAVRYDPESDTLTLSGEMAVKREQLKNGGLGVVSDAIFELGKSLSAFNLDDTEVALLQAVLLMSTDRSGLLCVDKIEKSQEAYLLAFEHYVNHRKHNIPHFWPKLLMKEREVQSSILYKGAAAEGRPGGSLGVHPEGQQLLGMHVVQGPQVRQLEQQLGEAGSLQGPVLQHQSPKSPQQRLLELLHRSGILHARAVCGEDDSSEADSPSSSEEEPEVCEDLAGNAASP
# How it was run: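 Reporter transcripts were read by RT-PCR with fluorescent primer extension, HpaI digestion and capillary electrophoresis. These came from HepG2 cells carrying multiplexed TRa-Gal4 TRANS constructs, harvested 24 hours after dosing. The medium also held 6-alpha-fluorotestosterone (3 nM) and norgestrel (1.5 nM), and increases were fitted against DMSO.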
# [9] = target: frog Thyroid hormone Receptor alpha (TRa), thra-a (gene 397942) (UniProt P15204); test: ATG_frTRa_XSP2: Attagene TRANS-FACTORIAL Multi-Species (XSP2) HepG2 Assay for frog Thyroid hormone Receptor alpha (TRa) (AID 2283839);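 on AC50: AC50 reflects induction of frog TRa-driven reporter mRNA above DMSO baseline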
# Chain of frog Thyroid hormone Receptor alpha (TRa), thra-a (gene 397942) (P15204 whole entry, looked up, the tested form may be a part): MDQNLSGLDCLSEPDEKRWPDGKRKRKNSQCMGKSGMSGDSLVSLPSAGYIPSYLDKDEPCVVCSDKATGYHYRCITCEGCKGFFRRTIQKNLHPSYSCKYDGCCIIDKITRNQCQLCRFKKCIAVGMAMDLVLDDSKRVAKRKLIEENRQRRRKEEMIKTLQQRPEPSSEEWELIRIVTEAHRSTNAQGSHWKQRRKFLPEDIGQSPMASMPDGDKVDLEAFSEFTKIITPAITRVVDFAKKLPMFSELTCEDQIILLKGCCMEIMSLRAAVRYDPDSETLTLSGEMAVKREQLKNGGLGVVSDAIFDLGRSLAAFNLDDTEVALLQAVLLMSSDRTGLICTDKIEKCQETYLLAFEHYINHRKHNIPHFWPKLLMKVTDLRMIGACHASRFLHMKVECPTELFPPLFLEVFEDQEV
# How it was run: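 Reporter transcripts were measured by RT-PCR with capillary electrophoresis after 24 h dosing of HepG2 carrying transiently transfected multi-reporter units, including a chimeric frog TRa-GAL4 construct. Activity was taken as increase over DMSO vehicle.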
# [10] = target: human Thyroid hormone Receptor beta (TRb), THRB (gene 7068) (UniProt P10828); test: ATG_hTRb_XSP2: Attagene TRANS-FACTORIAL Multi-Species (XSP2) HepG2 Assay for human Thyroid hormone Receptor beta (TRb) (AID 2283840);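 further: actives raise reporter mRNA so potency reflects agonist-like gain of signal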
# Chain of human Thyroid hormone Receptor beta (TRb), THRB (gene 7068) (P10828 whole entry, looked up): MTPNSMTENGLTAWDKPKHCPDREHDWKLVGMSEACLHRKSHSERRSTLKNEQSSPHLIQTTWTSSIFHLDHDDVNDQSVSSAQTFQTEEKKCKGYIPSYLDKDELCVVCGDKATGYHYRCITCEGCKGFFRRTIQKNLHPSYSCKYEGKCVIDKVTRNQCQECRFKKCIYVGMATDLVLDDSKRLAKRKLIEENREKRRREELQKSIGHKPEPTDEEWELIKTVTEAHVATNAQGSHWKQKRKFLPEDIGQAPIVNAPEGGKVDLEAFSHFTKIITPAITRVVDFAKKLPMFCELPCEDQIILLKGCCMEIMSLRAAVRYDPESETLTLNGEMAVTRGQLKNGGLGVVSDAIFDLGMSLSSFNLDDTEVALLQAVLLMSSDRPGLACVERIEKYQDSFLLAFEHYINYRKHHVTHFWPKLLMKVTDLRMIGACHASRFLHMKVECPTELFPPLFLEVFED
# Protocol: as §1, with “receptor.ATG_hTRb_XSP2” for “receptor.ATG_zfPPARg_XSP2”, “ATG_hTRb_XSP2” for “ATG_zfPPARg_XSP2”, “TR.” for “PPARg.”
# as §2
compound,measurement,setting,value
OCC#CCO,outcome,[1],inactive
C=C[Si]1(C)O[Si](C)(C=C)O[Si](C)(C=C)O[Si](C)(C=C)O1 (stereo unspecified),outcome,[2],inactive
C=C1CC[C@H](O)C/C1=C/C=C1\CCC[C@]2(C)[C@@H]([C@H](C)/C=C/[C@H](C)C(C)C)CC[C@@H]12,outcome,[1],inactive
Cc1ccc(S(=O)(=O)Oc2ccc(N=Nc3ccc(-c4ccc(N=Nc5c(O)ccc6cc(S(=O)(=O)O)cc(S(=O)(=O)O)c56)c(C)c4)cc3C)cc2)cc1,AC50,[1],13 µM (active)
OCc1cccc(Oc2ccccc2)c1,outcome,[3],inactive
same,outcome,[4],inactive
same,outcome,[5],inactive
same,outcome,[6],inactive
same,outcome,[7],inactive
same,outcome,[8],inactive
same,outcome,[9],inactive
same,outcome,[10],inactive
CCCCC(CC)COC(=O)c1ccc(O)cc1 (stereo unspecified),AC50,[3],60 µM (active)
same,outcome,[6],inactive
same,outcome,[9],inactive
same,outcome,[10],inactive
same,AC50,[1],83.9 µM (active)
O=CCc1ccccc1,outcome,[1],inactive
Cc1cc(=O)oc2cc(N(C)C)ccc12,outcome,[3],inactive
same,outcome,[4],inactive
same,outcome,[5],inactive
same,outcome,[6],inactive
same,outcome,[7],inactive
same,outcome,[8],inactive
same,outcome,[9],inactive
same,outcome,[10],inactive
O=c1c(O)c(-c2ccc(O)cc2)oc2cc(O)cc(O)c12,outcome,[3],inactive
same,outcome,[4],inactive
same,outcome,[5],inactive
same,outcome,[6],inactive
same,outcome,[7],inactive
same,outcome,[8],inactive
same,outcome,[9],inactive
same,outcome,[10],inactive
same,outcome,[1],inactive
CCCCCCCCCCCCCCN(CCO)CCO,outcome,[1],inactive
[O-]n1ccccc1=S.[O-]n1ccccc1=S.[Zn+2],outcome,[1],inactive
c1ccc(Oc2ccccc2)cc1,outcome,[1],inactive
CCCCCCCCSCCO,outcome,[1],inactive
CC(CN=Cc1ccccc1O)N=Cc1ccccc1O (stereo unspecified),outcome,[1],inactive
CCCCCCCCc1ccc(S(=O)(=O)O)cc1,outcome,[1],inactive
OC[C@H]1O[C@@H]2O[C@H]3[C@H](O)[C@@H](O)[C@@H](O[C@H]4[C@H](O)[C@@H](O)[C@@H](O[C@H]5[C@H](O)[C@@H](O)[C@@H](O[C@H]6[C@H](O)[C@@H](O)[C@@H](O[C@H]7[C@H](O)[C@@H](O)[C@@H](O[C@H]8[C@H](O)[C@@H](O)[C@@H](O[C@H]9[C@H](O)[C@@H](O)[C@@H](O[C@H]1[C@H](O)[C@H]2O)O[C@@H]9CO)O[C@@H]8CO)O[C@@H]7CO)O[C@@H]6CO)O[C@@H]5CO)O[C@@H]4CO)O[C@@H]3CO,outcome,[1],inactive
BrCc1cccc(Oc2ccccc2)c1,outcome,[3],inactive
same,outcome,[4],inactive
same,outcome,[5],inactive
same,outcome,[6],inactive
same,outcome,[8],inactive
same,outcome,[9],inactive
same,outcome,[10],inactive
same,outcome,[1],inactive
C[C@H]1O[C@@H](O[C@H]2[C@@H](O)C[C@H](O[C@H]3[C@@H](O)C[C@H](O[C@H]4CC[C@@]5(C)[C@H](CC[C@@H]6[C@@H]5C[C@@H](O)[C@]5(C)[C@@H](C7=CC(=O)OC7)CC[C@]65O)C4)O[C@@H]3C)O[C@@H]2C)C[C@H](O)[C@@H]1O,outcome,[1],inactive
CCCCCCC(=O)c1ccccc1,outcome,[1],inactive
O=[N+]([O-])c1ccc(O)cc1C(F)(F)F,outcome,[1],inactive
COc1ccc(OC)c(N=Nc2c(O)ccc3ccccc23)c1,outcome,[2],inactive
C=C(C)C(=O)OCCOC1CC2CC1C1C=CCC21 (stereo unspecified),outcome,[1],inactive
CCc1cc(C(C)(C)C)c(O)c(C(C)(C)C)c1,outcome,[1],inactive
COc1ccc(N=Nc2cc(C)c(N=Nc3ccc(S(=O)(=O)O)cc3)cc2OC)cc1,outcome,[1],inactive
O=C(c1ccccc1)C(O)c1ccccc1 (stereo unspecified),outcome,[1],inactive
Oc1ccc2cc(SSc3ccc4cc(O)ccc4c3)ccc2c1,outcome,[3],inactive
same,AC50,[4],26.8 µM (active)
same,outcome,[4],inactive
same,outcome,[5],inactive
same,AC50,[6],154 µM (active)
same,outcome,[6],inactive
same,outcome,[7],inactive
same,AC50,[8],132 µM (active)
same,outcome,[8],inactive
same,AC50,[9],160 µM (active)
same,outcome,[9],inactive
same,AC50,[10],100 µM (active)
same,outcome,[10],inactive
CCCCCCCCC=CCCCCCCCC1=NCCN1CCO,outcome,[1],inactive
CCOC(=O)[C@@H](C)Oc1ccc(Oc2nc3ccc(Cl)cc3o2)cc1,outcome,[1],inactive
Clc1ccc(C(c2ccccc2Cl)C(Cl)Cl)cc1 (stereo unspecified),outcome,[3],inactive
same,outcome,[5],inactive
same,outcome,[6],inactive
same,AC50,[7],100 µM (active)
same,outcome,[8],inactive
same,outcome,[9],inactive
same,outcome,[10],inactive
same,outcome,[1],inactive
CCOc1ccc(N=Nc2ccc(C=Cc3ccc(N=Nc4ccc(OCC)cc4)cc3S(=O)(=O)O)c(S(=O)(=O)O)c2)cc1,outcome,[1],inactive
CCCCCC(C=O)=Cc1ccccc1,outcome,[1],inactive
O=C(CC(=O)c1ccccc1)c1ccccc1,outcome,[1],inactive
CCCCCCCCCCCCN1CCCCCC1=O,outcome,[1],inactive
CC=Cc1ccc(OC)c(OC)c1,outcome,[2],inactive
